Reference: PubChem BioAssay AID1851 (National Center for Advancing Translational Sciences (NCATS), 2009)
About 5,100 (32%) of roughly 16,000 compounds were called active. Roughly 25% stayed inconclusive and do not appear here. The call rests on the fitted dose curve; in most records, active means well fitted curve in the direction sought with a large enough effect; inconclusive means small, poorly fitted or top-dose-only effect, or effect the other way; inactive means no such curve, though single readings can be large or run the other way. Some of the results follow.
On the % scale 0 is the no-effect control and ±100 the full control effect.

The compounds below were run against Cytochrome P450 3A4 (Homo sapiens) (UniProt P08684) (assay: Cytochrome panel assay with activity outcomes). Conditions: recombinant CYP, pro-luciferin dealkylation, luminescence, p450-cyp3a4; series mostly up to 57.1 µM; activity, negative = inhibition: at the top concentration.
Cytochrome P450 3A4 (Homo sapiens), sequence (P08684 whole entry, looked up): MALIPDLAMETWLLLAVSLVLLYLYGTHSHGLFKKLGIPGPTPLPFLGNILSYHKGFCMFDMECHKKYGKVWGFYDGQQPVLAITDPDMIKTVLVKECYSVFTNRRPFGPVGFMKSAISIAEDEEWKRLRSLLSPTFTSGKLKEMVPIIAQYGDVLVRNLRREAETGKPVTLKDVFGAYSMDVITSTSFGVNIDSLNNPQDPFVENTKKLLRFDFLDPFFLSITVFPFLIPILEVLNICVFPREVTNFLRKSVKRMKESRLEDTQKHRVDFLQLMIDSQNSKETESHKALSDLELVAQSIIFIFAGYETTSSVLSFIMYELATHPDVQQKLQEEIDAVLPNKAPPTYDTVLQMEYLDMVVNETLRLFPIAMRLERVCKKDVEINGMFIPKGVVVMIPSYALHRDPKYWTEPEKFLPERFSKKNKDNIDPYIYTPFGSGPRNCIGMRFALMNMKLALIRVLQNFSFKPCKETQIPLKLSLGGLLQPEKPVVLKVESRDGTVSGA
`COc1ccc(-c2nc3ccccc3c(=O)n2N)cc1` was tested, and the activity, negative = inhibition was -5.9% [at 11.4 µM] (inactive). With `Cc1ccc(S(=O)(=O)Nc2ccc(=O)n(Cc3ccc(Cl)c(Cl)c3)c2)cc1` the AC50 was 3.16 µM (active). For `O=C(NCc1ccccc1)C(c1ccc(F)cc1)N(Cc1ccco1)C(=O)c1ccccn1` (stereo not given), the AC50 was 2.24 µM (active). In the case of `Cc1c(C(=O)N2CCCCCC2)nnn1-c1nonc1N`, the AC50 is reported as 11.2 µM (active). In the case of `C[C@@H](c1ccccc1)N1C(=O)[C@H]2[C@H]3[C@H](O)[C@H](O)C/C(=N/OC[C@@H](O)COCc4ccco4)[C@@H]3CC[C@@H]2C1=O`, the AC50 is reported as 3.16 µM (active). With `CCCOc1ccc(C(=O)CCNc2ccc(C)c(Cl)c2)cc1` the activity, negative = inhibition was 12.4% [at 2.29 µM] (inactive). For `COc1ccc(CNc2nc(-c3cccc(NS(C)(=O)=O)c3)nc3ccccc23)c(OC)c1`, the AC50 was 2.51 µM (active). For `C=C1C(=O)C=C2CN(C(=O)c3ccccc3)[C@@](Cc3ccc(F)cc3)(C(=O)OC)[C@@H]12`, the AC50 was 7.94 µM (active). `Cc1ccccc1-c1nc(N2CCOCC2)c2ccccc2n1` was tested, and the AC50 was 15.8 µM (active). With `N#CCCn1c(=O)c(-c2cc(F)cc(F)c2)nc2cnc(Nc3ccccc3)nc21` the “activity, negative = inhibition” value was -28.1% (inactive). `CC(C)NCC[C@@H](O)c1cc2ccccc2o1` was tested, and the “activity, negative = inhibition” value was -4.13% [at 11.4 µM] (inactive). For `CCN1CCN(CCCNC(=O)c2cc3cc4ccc(OC)cc4nc3o2)CC1`, the “activity, negative = inhibition” value was -17.8% (inactive). `COC(=O)N1CCC2(CCCN(c3ccccn3)C2)CC1` was tested, and the “activity, negative = inhibition” value was -21.1% (inactive). For `O=C(c1ccco1)N1CCC[C@@]2(CCN(c3ccncc3)C2)C1`, the AC50 was 1.26 µM (active). `O=S(=O)(N/N=C/c1ccc2c(c1)OCCO2)c1ccc(Cl)cc1` was tested, and the AC50 was 14.1 µM (active). `COC(=O)C/C=C\[C@H](C)[C@H](CO)NS(=O)(=O)c1ccc(C)cc1` was tested, and the activity, negative = inhibition was -5.02% [at 11.4 µM] (inactive). With `Cc1cc(=O)[nH]c2c1c(C)nn2C1CCOC(C)(C)C1` (stereo not given) the “activity, negative = inhibition” value was 10.5% (inactive). In the case of `CC(=O)OC[C@@H]1O[C@@H](O/N=C2/C[C@@H](O)[C@@H](O)[C@@H]3[C@@H]4C(=O)N([C@@H](C)c5ccccc5)C(=O)[C@H]4CC[C@@H]23)[C@H](OC(C)=O)[C@H](OC(C)=O)[C@@H]1OC(C)=O`, the activity, negative = inhibition is reported as -21% [at 11.4 µM] (inactive). `CNS(=O)(=O)c1ccccc1C(=N)c1ccccc1` was tested, and the activity, negative = inhibition was -6.85% [at 11.4 µM] (inactive). With `CCN(CC)C(=O)CSc1nnc(C2CCCCC2)o1` the “activity, negative = inhibition” value was -27.4% (inactive). With `CN(C)Cc1ccccc1-c1cc(NCc2ccccc2)ncn1` the “activity, negative = inhibition” value was -27.4% (inactive). In the case of `CCn1c2ccccc2c2cc(NC(=O)C/C(C)=N/NC(=O)c3ccccc3N)ccc21`, the AC50 is reported as 7.08 µM (active). With `CCOC(=O)N/N=C1/C[C@@H](O)[C@@H](O)[C@@H]2[C@@H]3C(=O)N(C4CCCCC4)C(=O)[C@H]3CC[C@@H]12` the activity, negative = inhibition was -20.8% [at 11.4 µM] (inactive). In the case of `NCCNc1ncnc2ccc(Cl)cc12`, the activity, negative = inhibition is reported as -27.5% [at 11.4 µM] (inactive). In the case of `CN(C)c1ncc2nc(-c3ccc(Cl)cc3)c(=O)n(Cc3cccs3)c2n1`, the “activity, negative = inhibition” value is reported as 7.01% (inactive). In the case of `CN1CCN(CCCBr)CC1`, the activity, negative = inhibition is reported as 9.1% [at 11.4 µM] (inactive). `COCOc1ccc(Br)cc1C(=O)[C@H]1O[C@H]1c1cccc(OC)c1` was tested, and the AC50 was 3.98 µM (active). `COC(=O)c1[nH]c2cc(OC)ccc2c1NC(=O)c1ccc2c(c1)OCO2` was tested, and the AC50 was 7.94 µM (active). `COc1cc2c(cc1C(F)(F)F)N(C(=O)Nc1cc(F)cc(-c3cccnc3)c1)CC2` was tested, and the AC50 was 2.51 µM (active). For `CCC(=O)Nc1ccc(C(=O)OCC(=O)c2ccc(C)c([N+](=O)[O-])c2)cc1`, the AC50 was 7.94 µM (active). `O=C(O)[C@H](Cc1c[nH]c2ccccc12)N1C(=O)c2ccccc2C1=O` was tested, and the activity, negative = inhibition was -3.21% [at 11.4 µM] (inactive). For `O=C(O)Cc1c[nH]c2ccc(O)cc12`, the “activity, negative = inhibition” value was -10.9% (inactive). In the case of `O=S(=O)(O)c1ccc2c(N=Nc3cccc4ccccc34)c(O)c(S(=O)(=O)O)cc2c1`, the “activity, negative = inhibition” value is reported as 5.97% [at 11.4 µM] (inactive). `CCCCOC(=O)CSCC(=O)Nc1cc(C)on1` was tested, and the activity, negative = inhibition was -0.1% [at 11.4 µM] (inactive). `CCOC(=O)c1cc(C(=O)OCC)cc(-n2cc(O)c(C(=O)OCC)n2)c1` was tested, and the “activity, negative = inhibition” value was -9.96% (inactive). `Nc1ccccc1SCc1csc(-c2ccc(Cl)cc2)n1` was tested, and the AC50 was 1 µM (active). With `COc1ccc(Nc2ncnc3sc(-c4ccccc4)cc23)cc1` the AC50 was 11.2 µM (active). With `Cc1ccc(C(=O)CSc2nc(C)cc(=O)[nH]2)cc1` the “activity, negative = inhibition” value was -13.8% (inactive). In the case of `CCOC(=O)c1sc(NC(=O)CSc2n[nH]c(-c3ccc(Cl)cc3Cl)n2)c(C#N)c1C`, the AC50 is reported as 10 µM (active). `CCN(CC)c1ccc(NC(=O)c2cccc(F)c2)c(C)c1` was tested, and the activity, negative = inhibition was 2.35% [at 2.29 µM] (inactive). In the case of `O=C(CSc1ccc(Cl)cc1)Nc1ccc(N2CCN(C(=O)c3ccc(Cl)cc3)CC2)cc1`, the AC50 is reported as 0.891 µM (active). `CCNc1ncc2ncc(=O)n(C[C@H]3CCCO3)c2n1` was tested, and the “activity, negative = inhibition” value was -21% (inactive). With `CC1=NN(c2ccccc2)C(=O)[C@@H]1N=Nc1ccc(S(N)(=O)=O)cc1` the “activity, negative = inhibition” value was -5.5% [at 11.4 µM] (inactive). For `Cc1scc(C(=O)NNC(=S)NCC2CCCO2)c1C` (stereo not given), the “activity, negative = inhibition” value was -19.7% (inactive). With `Cc1ccccc1OCCCN1CCCC1` the “activity, negative = inhibition” value was -1.3% (inactive). `CCOc1ccc(N2CC(C(=O)NCc3cccc(C)c3)CC2=O)cc1` (stereo not given) was tested, and the AC50 was 7.94 µM (active). For `NC(=O)[C@@H]1CCCN1Cc1ccc2c(c1)OCO2`, the activity, negative = inhibition was -37.8% [at 11.4 µM] (inactive). In the case of `O=C(CSc1nnc(-c2ccc(Cl)cc2Cl)n1C1CCCCC1)NC1CCS(=O)(=O)C1` (stereo not given), the AC50 is reported as 10 µM (active). `CCCc1cc2c(cc1NC(=O)c1ccc(Br)cc1)OCO2` was tested, and the AC50 was 1.12 µM (active). `CC1CCCCN1c1nc(-c2ccncc2)nc2ccccc12` (stereo not given) was tested, and the AC50 was 0.631 µM (active). With `Cc1cc(C)nc(SCC(=O)Nc2ccccc2[N+](=O)[O-])n1` the “activity, negative = inhibition” value was -9.77% (inactive). With `COc1ccc(O[C@H]2C=C[C@@H](c3ccccc3)O[C@H]2COC(=O)CC/C(C)=N\O[C@@H](C)CN2CCCc3nc(C)c(C)cc32)cc1` the AC50 was 3.16 µM (active). In the case of `Cc1ccc(C)c(NC(=O)c2ncn[nH]2)c1`, the AC50 is reported as 14.1 µM (active). `CC12COC3(C(=O)Nc4nccs4)CC1CCC32C` (stereo not given) was tested, and the AC50 was 14.1 µM (active). For `NC(=O)c1csc(-c2ccc(CO)o2)n1`, the activity, negative = inhibition was -8.17% [at 11.4 µM] (inactive). In the case of `Clc1ncccc1-c1nc2ccccc2n1Cc1ccccc1`, the activity, negative = inhibition is reported as 6.58% [at 2.29 µM] (inactive). For `Cc1ccc(C(=O)O)cc1N1C(=O)c2cccc3cc(Br)cc(c23)C1=O`, the activity, negative = inhibition was 19.6% [at 2.29 µM] (inactive). In the case of `C=CCN=C(NC#N)SCc1ccccc1`, the activity, negative = inhibition is reported as -3.62% [at 2.29 µM] (inactive). With `Nc1c2c(nc3ccccc13)CCC[C@H]2O` the “activity, negative = inhibition” value was -4.4% (inactive). In the case of `CCc1ccc(NC(=O)C2CCN(S(=O)(=O)c3c(C)[nH]c(=O)[nH]c3=O)CC2)cc1`, the “activity, negative = inhibition” value is reported as -15.2% (inactive). In the case of `CCOc1ccc(CC(C(N)=O)C(N)=O)cc1CN(C)C`, the “activity, negative = inhibition” value is reported as -4.85% [at 2.29 µM] (inactive). `Cc1nc2c(C(=O)NCc3ccc4c(c3)OCO4)c[nH]n2c(=O)c1Cc1ccccc1F` was tested, and the AC50 was 2.24 µM (active). `N[C@@H](C(=O)O)c1ccc(P(=O)(O)O)cc1` was tested, and the “activity, negative = inhibition” value was -17.9% (inactive). `Nc1[nH]n2c(=O)cc(-c3ccccc3)nc2c1N=Nc1ccccc1` was tested, and the “activity, negative = inhibition” value was -10.8% [at 2.29 µM] (inactive). In the case of `C/C(=N\NC(=O)c1cccc(F)c1)c1ccc(Br)s1`, the “activity, negative = inhibition” value is reported as -16.5% (inactive). For `COc1cc(OC)c(C2C(C(=O)Nc3ccc(C)cc3C)=C(C)Nc3ncnn32)cc1OC` (stereo not given), the AC50 was 8.91 µM (active). In the case of `O=C(Nc1ccc2oc(=O)c(C(=O)O)cc2c1)Oc1ccccc1`, the activity, negative = inhibition is reported as -5.24% [at 11.4 µM] (inactive). With `N/C(=N\O)C1COc2ccccc2O1` (stereo not given) the “activity, negative = inhibition” value was -12.1% (inactive). `N#Cc1cccc(NC(=O)N2CC3(CCN(C(=O)c4ccco4)CC3)C2)c1` was tested, and the “activity, negative = inhibition” value was -26.1% (inactive). `Cc1cnc(CNc2ncnc3ccc(-c4ccccc4Cl)cc23)cn1` was tested, and the AC50 was 2.51 µM (active). For `Fc1cccc(F)c1C(Nc1nncs1)Nc1nncs1`, the activity, negative = inhibition was -16.1% [at 11.4 µM] (inactive). `CCOC(=O)C(C)Sc1nnc(CNC(=O)c2ccc(OC)cc2)n1C1CCCCC1` (stereo not given) was tested, and the AC50 was 0.891 µM (active). For `Cc1ccc(-n2c3c(c(=O)[nH]c2=O)C(NS(=O)(=O)c2ccc(C)cc2)(C(F)(F)F)C(=O)N3)cc1` (stereo not given), the “activity, negative = inhibition” value was -13.8% (inactive). `CC(=NC1CCCCC1)c1ccccc1O` was tested, and the activity, negative = inhibition was -3.59% [at 11.4 µM] (inactive). `Cc1ccccc1-c1nccc(-n2ccnc2)n1` was tested, and the AC50 was 1 µM (active). For `C[C@H]1O[C@@H](CC(=O)O)Cc2c1c(O)c1c(O)cc(-c3cc(=O)c4c(=O)c5c(c(=O)c=4c3=O)C[C@H](CC(=O)O)O[C@@H]5C)c(O)c1c2O`, the activity, negative = inhibition was -6.62% [at 11.4 µM] (inactive). In the case of `CC(=O)Nc1c2c3c(cccc3n(C)c1=O)C(=O)c1ccccc1-2`, the AC50 is reported as 17.8 µM (active). `Cc1oc(-c2cccs2)[n+]([O-])c1C` was tested, and the “activity, negative = inhibition” value was 13.8% (inactive). In the case of `COC(=O)c1ccc(NC(C)=O)o1`, the “activity, negative = inhibition” value is reported as -12.1% (inactive). With `N#CC(c1ccc(Cl)cc1)(c1ncc(C(F)(F)F)cc1Cl)N1CCOCC1` (stereo not given) the AC50 was 12.6 µM (active). For `Clc1ccccc1-c1cc(NCCN2CCOCC2)ncn1`, the “activity, negative = inhibition” value was 22.9% (inactive). For `C/C(CCN1CCCc2nc(C)c(C)cc21)=N\OC[C@@H](O)COCc1ccco1`, the AC50 was 3.98 µM (active). With `Fc1ccc(Nc2ncnc3ccc(-c4ccoc4)cc23)cc1` the AC50 was 15.8 µM (active). With `O=C(O)CCC(=O)c1ccc2ccc3cccc4ccc1c2c34` the activity, negative = inhibition was -10.9% [at 11.4 µM] (inactive). With `O=C(Cc1ccccc1)N/N=C/C=C/c1cccc([N+](=O)[O-])c1` the “activity, negative = inhibition” value was -11.9% (inactive). `CC(=O)c1c(O)cc(=O)n(-c2ccccc2)c1-c1cccc2ccccc12` was tested, and the “activity, negative = inhibition” value was 5.76% (inactive). `O=C(/C=C/c1cccc(Cl)c1)Nc1ccncc1` was tested, and the AC50 was 0.178 µM (active). In the case of `O=C(NNc1nc2ccccc2s1)c1ccccc1F`, the “activity, negative = inhibition” value is reported as -13.7% (inactive). With `COCC(=O)N1CCC2(CCCN(Cc3cc(C(F)(F)F)cc(C(F)(F)F)c3)C2)CC1` the AC50 was 20 µM (active). With `O=C(Cc1ccccc1)NC(NCCc1ccccc1)C(Cl)(Cl)Cl` (stereo not given) the AC50 was 14.1 µM (active). In the case of `COc1cccc(-c2nccc(NCc3cccc(C)c3)n2)c1`, the AC50 is reported as 3.98 µM (active). With `COc1ccc(OC)c(NC(=O)c2cc3n(n2)C(C(F)(F)F)CC(c2ccc4c(c2)OCO4)N3)c1` (stereo not given) the AC50 was 3.98 µM (active). With `COc1ccc(CNc2nc(-c3cccc(C#N)c3)nc3ccccc23)c(OC)c1` the AC50 was 2.51 µM (active). In the case of `CCNc1ccc(Br)cc(C(=O)/C=C/c2ccc3c(c2)OCO3)c1=O`, the AC50 is reported as 17.8 µM (active). `c1nc(NCCN2CCOCC2)c2cc(-c3ccc4c(c3)OCO4)ccc2n1` was tested, and the AC50 was 5.01 µM (active).
